High-throughput results: PubChem BioAssay, NMMLSC
Most compounds without a hit are left out; they make up all but 1.2% or so of the library.
Pemphigus Ab inh: human desmoglein-3 autoantibody binding inhibition. P32926. binding (percent of control), % at 10 µM. hit rate 0.48% among 310,000. DSG3-coupled beads, scFv-anti-DSG3-GFP binding, flow cytometry; stronger effect = lower value;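 active = binding more than 3 SD below its plate's average and above zero; inconclusive = below that plate limit but binding exactly zero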;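 note: hits lower antibody fragment binding to DSG3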
CIT2-GFP yeast: modulators of TOR pathway CIT2-GFP in S. cerevisiae | S. cerevisiae CIT2-GFP strain, flow cytometry, 3 h; 100 means same as DMSO wells | GFP response vs DMSO, % at 10 µM | hit rate 0.065% among 320,000 | AID 2029;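 active = GFP response relative to DMSO above a set limit, near the screen mean plus 3 SD, cut at about 150% in these data; inconclusive = Fewer than 70 cells measured for a yeast strain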;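 note: ratio of well median GFP fluorescence to mean of DMSO wells on the plate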
RPL19A-GFP yeast: alters RPL19A-GFP fluorescence in TOR pathway yeast screen. S. cerevisiae RPL19A-GFP strain, flow cytometry, 3 h; stronger effect = lower value. percent response vs DMSO, % at 10 µM. hit rate 0.3% among 330,000. AID 2025;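 active = percent response vs DMSO below 50%; inconclusive = fewer than 70 events counted for the yeast strain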;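 note: median channel GFP fluorescence of the barcoded RPL19A-GFP strain; ratio of sample median GFP to plate DMSO average so 100% = DMSO; lower means less RPL19A-GFP as with rapamycin TOR inhibition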
LAP4-GFP MLPCN: modulators of TOR pathway LAP4-GFP in S. cerevisiae; S. cerevisiae LAP4-GFP multiplex, flow cytometry GFP, 3 h; median GFP as percent of DMSO wells; GFP response vs DMSO, % at 10 µM; hit rate 0.34% among 320,000; AID 2023;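 active = GFP response vs DMSO above a set limit, about the screen mean plus 3 SD, cut at about 150% in these data; inconclusive = under 70 cell events counted for the yeast strain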
AGP1-GFP MLPCN: alters AGP1-GFP fluorescence in TOR pathway yeast screen. S. cerevisiae AGP1-GFP multiplex flow cytometry, 3 h; GFP as percent of DMSO wells. hit rate 0.02% among 320,000. GFP response vs DMSO, % at 10 µM;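 active = GFP response relative to DMSO above a set limit, near screen average plus 3 SD, cut at about 150% in these data; inconclusive = fewer than 70 cells counted for the yeast strain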;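 note: median GFP channel fluorescence of the gated AGP1 strain per well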
MEP2-GFP yeast: alters MEP2-GFP fluorescence in TOR pathway yeast screen; S. cerevisiae MEP2-GFP strain, flow cytometry GFP, 3 h; 100% = DMSO control level; GFP response vs DMSO, % at 10 µM; hit rate 0.51% among 330,000; AID 2016;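 active = GFP response versus DMSO above a set limit, roughly screen mean plus 3 SD, cut at about 180% in these data; inconclusive = fewer than 70 cells counted for a yeast strain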;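 note: median GFP fluorescence of the barcode-gated MEP2-GFP cells per well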
An asterisk follows results filed as active; ? = inconclusive; . = not tested or not shown; [ ] = another dose, or the depositor's remark.

SMILES | Pemphigus Ab inh | CIT2-GFP yeast | RPL19A-GFP yeast | LAP4-GFP MLPCN | AGP1-GFP MLPCN | MEP2-GFP yeast
CC(C)c1ccc(C(=O)CC2(O)C(=O)N(CN3CCOCC3)c3ccccc32)cc1 (configuration not stated) | 116 | 88 | 90 | 89 | 87 | 92
Cc1ccc(S(=O)(=O)N2CCOCC2)cc1NC(=O)c1cc2c(s1)CCC2 | 81 | 100 | 100 | 111 | 105 | 101
Cc1cccc(Cn2c(NC3CCCC3)nc3c2c(=O)[nH]c(=O)n3C)c1 | 100 | . | . | . | . | .
Cc1nn(Cc2ccc([N+](=O)[O-])cc2)c(=O)n1-c1cccc(Cl)c1 | 100 | 116 | 96 | 140 | 108 | 217*
CCn1c(N2CCN(S(=O)(=O)c3ccc(Cl)cc3)CC2)nc2ccccc21 | -37* | 104 | 90 | 112 | 104 | 126
O=C(NC(Cc1ccccc1)C(=O)O)/C(=C/c1ccc(Cl)cc1)NC(=O)c1ccccc1 (configuration not stated) | 98 | 101 | 108 | 92 | 101 | 101
CN(C)c1ccc(/C=N/N=C2/SC(CC(=O)O)C(=O)N2c2ccc(O)cc2)cc1 (configuration not stated) | 107 | 98 | 97 | 103 | 103 | 95
COc1ccc(C)cc1S(=O)(=O)N1CCCC(N2CCOCC2)C1 (configuration not stated) | 110 | 104 | 93 | 101 | 89 | 122
CCc1nnc(N/N=C/c2cc(Br)c(O)cc2O)n1N | 98 | 108 | 104 | 95 | 101 | 110
Cc1ccc2nc(N3C(=O)C(O)=C(C(=O)c4cc5ccccc5o4)C3c3cccs3)sc2c1 (configuration not stated) | 123 | 93 | 75 | 104 | 25 | 192*
O=C(CN1CCN(c2ccc(O)cc2)CC1)Nc1ccc(S(=O)(=O)N2CCCC2)cc1 | 73* | 100 | 94 | 93 | 97 | 97
Nc1ccc2c(c1)[nH]c(=O)c1cc(N)ccc12 | 75* | . | . | . | . | .
Cc1ccc(C(=O)N/N=C\c2ccc([N+](=O)[O-])s2)cn1 | 106 | ? | 49*[may fluoresce violet] | 75 | 21 | 311*[may fluoresce violet]
CCOc1ccc(C(=O)NC2CCN(C(=S)Nc3ccccc3C)CC2)cc1 | -5.5* | 95 | 91 | 93 | 91 | 92
COCc1ccc(C(=O)Nc2cccc(S(=O)(=O)N(C)c3ccccc3)c2)cc1 | 28* | 105 | 99 | 102 | 104 | 102
O=CNn1cnc2c(oc3nc(-c4ccccc4)cc(-c4ccco4)c32)c1=O | 78* | 107 | 112 | 103 | 96 | 101
C#CCNC(=O)C1=C[C@H](c2ccc3c(c2)OCO3)[C@@H](CCCO)[C@H](OCC)O1 | 101 | ? | 46*[may fluoresce violet] | 75 | ? | 300*[may fluoresce violet]
Cc1cccc(CSCc2ccc(C(=O)NC(C)C)o2)c1 | 101 | 139 | 104 | 130 | 123 | 259*
CCCCCCC1/C(=N/O)CCC1C(=O)OC (configuration not stated) | 100 | 89 | 85 | 90 | 86 | 103
COc1cc2cc(C(N)=O)c(N)nc2cc1OC | 101 | ? | 44*[may fluoresce violet] | 97 | ? | 216*[may fluoresce violet]
Cc1c2c([n+]3n1CCC3)CC(C)(C)CC2=O | 101 | 95 | 97 | 89 | 104 | 101
O=C(OCn1nnc2ccccc2c1=O)C1=COCCO1 | 100 | ? | 64 | 95 | 23 | 312*[may fluoresce violet]
Cc1ccc(OCC(=O)NCCCNC(=O)c2ccccn2)cc1 | 97 | 103 | 107 | 102 | 95 | 111
CC(=O)Nc1nnc(CCS(=O)(=O)c2ccc(C)c(C)c2)s1 | 6.1* | 102 | 107 | 95 | 108 | 99
C=CCN1C(=O)c2ccccc2NC1c1cc(Br)cs1 (configuration not stated) | 108 | ? | 55 | 92 | 23 | 279*[may fluoresce violet]
SMILES | Pemphigus Ab inh | CIT2-GFP yeast | RPL19A-GFP yeast | LAP4-GFP MLPCN | AGP1-GFP MLPCN | MEP2-GFP yeast
CCCCCCCCOC(=O)CCc1c(C)[nH]c(=S)[nH]c1=O | 11* | 103 | 102 | 102 | 101 | 101
COc1ccc(CN(C(=O)c2snc(C(N)=O)c2N)C(C(=O)NC2CCCC2)c2ccc(OC)cc2)cc1 (configuration not stated) | . | 107 | 98 | 97 | 100 | 99
COc1ccc(NS(=O)(=O)c2cccc(C(=O)N3CCN(C/C=C/c4ccccc4)CC3)c2)cc1 | 105 | . | . | . | . | .
CC(=O)Nc1ccc(NC(=O)CSc2nnnn2-c2ccc(F)cc2)cc1 | 61* | ? | 59 | 78 | 15 | 194*[may fluoresce violet]
CCC(=O)N1c2ccc(S(=O)(=O)CCC(=O)Nc3nccs3)cc2CC1C (configuration not stated) | 67 | ? | 29*[may fluoresce violet] | ? | ? | ?
CN(CC(=O)NC1CCCCC1)S(=O)(=O)c1ccc2c(c1)c(=O)n(C)c(=O)n2C | 98 | 102 | 102 | 94 | 102 | 102
COc1cccc(COC(=O)C2CC(=O)N(Cc3ccc(C)cc3)C2)c1OC (configuration not stated) | 108 | 99 | 99 | 105 | 105 | 99
O=c1[nH]c(CN2CCN(c3ccccc3)CC2)nc2scc(-c3ccccc3)c12 | 105 | 112 | 104 | 99 | 110 | 105
O=c1[nH]c(CN2CCCCC2)nc2c1C1(CCCCC1)Cc1ccccc1-2 | 110 | 157* | 120 | 120 | 112 | 115
CN(c1ccccc1)S(=O)(=O)c1cc(C(=O)NCc2ccco2)ccc1Cl | 105 | . | . | . | . | .
Cc1ccc(S(=O)(=O)NNC(=O)c2cc3cc4ccccc4nc3s2)cc1 | . | ? | 45*[may fluoresce violet] | 93 | 20 | 598*[may fluoresce violet]
CC(=O)c1ccc(N(CC(=O)NC2CCCCC2)C(=O)CNC(=O)c2ccco2)cc1 | 37* | 103 | 101 | 97 | 100 | 105
O=C(CSc1ccc(Cl)cc1)N1N=CCC1c1ccccc1 (configuration not stated) | 114 | 86 | 92 | 103 | 106 | 90
NNc1nc2c(-c3ccc(F)cc3)nnn2c2ccccc12 | 85 | 74 | 71 | 121 | 64 | 99
Nc1ccc(-c2nc3ccc(N)cc3s2)cc1 | 105 | ? | 90 | 97 | 25 | 290*[may fluoresce violet]
Cc1ccc(N(C(=O)CCCC(=O)Nc2ccccn2)C(C(=O)NC2CCCC2)c2ccc(O)cc2)cc1C (configuration not stated) | 103 | 102 | 87 | 139 | 110 | 238*
CCN(CCCNC(=O)C1CCC(=O)N1Cc1ccccc1Cl)c1cccc(C)c1 (configuration not stated) | 78* | 107 | 106 | 105 | 107 | 108
